LDHA inh: blocks human lactate dehydrogenase A; P00338; purified LDHA, NADH/diaphorase-resazurin fluorescence; stronger effect = lower value; activity change, % (values are at about 110 or 230 µM); 480,000 compounds, 0.15% hits; in the data active = activity change below about -30%; inconclusive = mostly about -25% to -30%
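LDH5 2 nM; NADH 0.06 mM, pyruvate 0.2 mM; 200 mM Tris pH 7.4, EDTA, Tween-20; 5 min RT. Detection: diaphorase 0.133 mg/mL + resazurin 37 µM, fluorescence ex540/em590 at 0 and 20 min; normalized to enzyme-free and DMSO wells.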
RORg inh: ROR gamma (mouse) transcription inhibition | P51450 | Drosophila S2 Gal4-RORgamma UAS-luciferase reporter, 20 h | Potency, µM (doses to about 53.6 µM), hits mostly inhibitors | 310,000 compounds, 5.4% hits | AID 2551; also: nearly all actives have a fitted effect of over 60% in size
Target sequence (P51450 whole entry, looked up, the tested form may be a part): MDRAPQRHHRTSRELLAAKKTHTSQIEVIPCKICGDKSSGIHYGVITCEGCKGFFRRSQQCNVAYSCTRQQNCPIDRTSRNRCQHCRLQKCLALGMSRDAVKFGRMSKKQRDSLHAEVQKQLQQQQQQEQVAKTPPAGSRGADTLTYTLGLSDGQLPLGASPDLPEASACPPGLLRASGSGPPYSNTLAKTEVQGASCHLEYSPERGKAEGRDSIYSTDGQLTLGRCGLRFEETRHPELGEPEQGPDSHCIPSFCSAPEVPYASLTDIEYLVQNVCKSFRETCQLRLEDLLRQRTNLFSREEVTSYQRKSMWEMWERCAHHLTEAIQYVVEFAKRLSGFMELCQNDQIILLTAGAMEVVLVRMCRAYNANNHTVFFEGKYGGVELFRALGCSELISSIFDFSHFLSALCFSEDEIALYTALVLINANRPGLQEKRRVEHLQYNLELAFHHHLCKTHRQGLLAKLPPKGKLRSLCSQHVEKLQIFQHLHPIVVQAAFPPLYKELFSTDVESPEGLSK
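Schneider cells (Drosophila), stable Gal4 DBD–ROR gamma + UAS-luc; 1 hr cmpd preincubation; Cu2+ induction 700 uM final; 20 hr ambient; luminescence.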
DT40 TDP1 CPT: DT40-hTDP1 cell growth loss with CPT | 420,000 compounds, 12% hits | Potency, µM (series often up to 46.2 µM), hits mostly inhibitors | chicken DT40 Tdp1-/-;hTDP1 cells + 20 nM CPT, ATP luminescence, 48 h | AID 686979; also: nearly all actives have a fitted effect of over 55% in size
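Chicken DT40 Tdp1-/- cells complemented with human TDP1, 400 cells/well, exposed to compounds plus 20 nM camptothecin for at least 48 h at 37 C; viability read as ATP content by CellTiter-Glo luminescence.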
VP16 counter: inhibits Gal4-VP16 luciferase reporter, ROR gamma counter-screen; Drosophila S2 Gal4-VP16 UAS-luciferase, luminescence, 20 h; Potency, µM (doses to about 53.6 µM), actives largely listed as inhibitors; 310,000 compounds, 3.5% hits; AID 2546;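 also: Gal4-VP16 expression switched on by copper sulfate through the metallothionein promoter; nearly all actives have a fitted effect of over 50% in size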
IL1B secr inh: inflammasome signaling inhibition, IL-1 beta readout. THP-1 LPS/ATP IL-1B secretion, AlphaLISA, 16 h; stronger effect = lower value. activity change, % at 57.5 µM. 360,000 compounds, 4.7% hits; in the data active = activity change below about -50%; inconclusive = mostly about -30% to -49%
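THP-1 cells pretreated 1 hr with compounds (up to 57.5 uM final), then stimulated with LPS (250 ng/mL final) plus ATP (1.25 mM final); secreted IL-1B measured by AlphaLISA after 16 hr, decreased signal indicating inhibition.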
TDP1 cell noCPT: qHTS for Inhibitors of human tyrosyl-DNA phosphodiesterase 1 (TDP1): qHTS in cells in absence of CPT; 420,000 compounds, 15% hits; Potency, µM (doses to about 46.2 µM), most hits filed as inhibitors; DT40 Tdp1-/- hTDP1 cells, no CPT, ATP luminescence, 48 h; also: nearly all actives have a fitted effect of over 55% in size
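Chicken DT40 Tdp1-/- cells complemented with human TDP1, screened without camptothecin (DMSO vehicle only), 400 cells/well. Compounds pin-transferred, cells incubated at 37 °C for at least 48 hr. Growth read as ATP-dependent luminescence (CellTiter-Glo, 30 min at RT).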
Hits are given with their value; i = inactive; ? = inconclusive; nt = no result shown; ! = a repeat was not active; [ ] = another dose, or the depositor's remark. In the library only some 18% were active in any assay of this set; here they are far more common. Unless noted, calls follow the shape of the dose curve; as a rule, active = well fitted curve in the direction sought with a large enough effect; inconclusive = small, poorly fitted or top-dose-only effect, or another doubt; inactive = no such curve, though single readings can be large; an effect the other way counts as inactive or inconclusive.

SMILES	LDHA inh	RORg inh	DT40 TDP1 CPT	VP16 counter	IL1B secr inh	TDP1 cell noCPT
CCOc1cc2c(cc1OCC)-n1cccc1C(c1cc(C)c(OC)cc1C)NC2 (stereo unspecified)	i	i	10.3µM	i	i	7.31µM
FC(F)(F)c1nc(N2CCN(c3ccccc3)CC2)nc2c1CCCCC2	i	i[0.365 µM]	?	nt	i	18µM
C=CCN1CC[C@]23c4c5ccc(O)c4O[C@H]2[C@@H](O)C=C[C@H]3[C@H]1C5	nt	i	i	i	nt	?
Cc1cc2c(c(=O)o1)C1(C(=O)Nc3ccccc31)C(C(=O)OCc1ccccc1)=C(N)O2 (stereo unspecified)	i	nt	nt	nt	nt	nt
COc1ccc(N2C(=O)NC(=O)/C(=C\c3ccc([N+](=O)[O-])s3)C2=O)cc1	i	?	13µM	i	?	?
CC(=O)OCC(=O)C1CCC2C3CC=C4CC(O)CC[C@@]4(C)C3CC[C@]12C (stereo partly specified)	nt	i	i	i	nt	i
COC(=O)c1ccccc1NC(=O)c1cccn(Cc2cccc(Cl)c2)c1=O	i	nt	?	nt	nt	18.4µM
NCCc1ccc(OC(F)F)cc1	i	nt	nt	nt	nt	nt
O=C1/C(=C/c2ccc(N(CCCl)CCCl)cc2)Cc2ccccc21	nt	nt	4.47µM	nt	nt	7.94µM
Cc1ccc(Cn2nnnc2CN2CCC(n3nnc4cc(C)ccc43)CC2)cc1	i	i	?	i	?	?
CC(C)(C)OC(=O)NCc1ccc(CNC(=O)c2nc[nH]c2C(=O)NCc2ccc(CNC(=O)OC(C)(C)C)cc2)cc1	i	nt	14.6µM	nt	i	20.6µM
CC(C)C[C@H](NC(=O)[C@H](Cc1ccccc1)NC(=O)CNC(=O)CNC(=O)[C@@H](N)Cc1ccc(O)cc1)C(=O)N[C@@H](CCCN=C(N)N)C(=O)N[C@@H](CCCCN)C(=O)N[C@@H](Cc1ccc(O)cc1)C(=O)N1CCC[C@H]1C(=O)N[C@@H](CCCCN)C(=O)O	nt	nt	i[4.12 µM]	nt	nt	i[4.12 µM]
CC(N)Cc1ccc2oc3ccccc3c2c1 (stereo unspecified)	i	nt	nt	nt	nt	nt
O=c1ccc2cc(OC3OC(CO)C(O)C(O)C3O)c(O)cc2o1 (stereo unspecified)	nt	?	?	i	nt	i
Cc1[nH]c2c(C)ccc(C)c2c1CCN	i	nt	nt	nt	nt	nt
Cc1ccc(-c2nn3c(C)nnc3c3ccccc23)cc1S(=O)(=O)NCCO	i	i	?	i	i	20.6µM!
CC(O)C1C=CC=CC(=O)OC2CC3OC4C5OC5(C)CCC4(COC(=O)C4OC4(C)C(O)CO1)C2(C)C31CO1 (stereo unspecified)	i	nt	0.052µM	nt	-100	0.052µM
Nc1nc(N)nc(NC2CC2)n1	nt	i	i	i	nt	i
CCc1cc(-c2nnn(CCC3COCCO3)c2CC)cc(CC)c1-c1cn(Cc2ccc3ccccc3c2)nn1 (stereo unspecified)	i	nt	21µM	nt	i	8.2µM
CC1CC2CC(=O)C3CCCN4CCCC2[C@]34C1 (stereo partly specified)	nt	i	i	i	nt	i
COc1ccc2c(c1O)-c1cc(O)cc3c1[C@@H](C2)N(C)CC3	nt	nt	i	nt	nt	i
O=C(Nc1ccccc1C(F)(F)F)c1cccn(Cc2ccccc2)c1=O	i	nt	?	nt	nt	18.4µM
C=CC(=O)OCC(C)C	nt	i	nt	i	nt	nt
CC(=O)C1CCC2C3C(N4CC4)CC4=CC(=O)CCC4(C)C3CCC12C (stereo unspecified)	i	nt	3.7µM	nt	i	4.6µM
Cc1cccc(NC(=O)C2CCCN(S(=O)(=O)c3ccc4c(c3)oc(=O)n4C)C2)c1 (stereo unspecified)	i	i	?	i	i	?
SMILES	LDHA inh	RORg inh	DT40 TDP1 CPT	VP16 counter	IL1B secr inh	TDP1 cell noCPT
Cc1ccccc1OCCN=Cc1c(O)n(C)c(=O)n(C)c1=O	i	?	?	i	i	20.6µM
CN(C)C(=O)Oc1cc(OC(=O)N(C)C)cc([C@@H](O)CNC(C)(C)C)c1	nt	i[2.98 µM]	nt	i	nt	nt
COc1ccc2[nH]cc(CCNCc3ccc(OC)c(OC)c3)c2c1	i	nt	nt	nt	nt	nt
O=C(NN=Cc1ccc(N(CCCl)CCCl)cc1)c1cc(=O)[nH]c(=O)[nH]1	i	nt	?	nt	i	?
CCCN(c1ccc(C(C)C)cc1)S(=O)(=O)c1ccc2c(c1)CCN2C(=O)CC	i	nt	?	nt	nt	7.31µM
CCN(CC)C(=O)c1ccc(NC(=O)CSc2ccc3ccccc3n2)cc1	i	nt	nt	nt	nt	nt
Clc1ccc2c(c1)CCc1cccnc1C2=C1CCNCC1	nt	i	6.51µM	i	nt	7.31µM
ClCCN(CCCl)c1ccc(C=NNc2ncccn2)cc1	i	nt	4.61µM	nt	i	5.17µM
COc1cccc(N2C(=O)/C(=C/c3ccc(C)o3)C(=O)NC2=S)c1	i	i	15µM	i	i	15µM
O=[N+]([O-])c1ccc(NC(c2ccccc2)c2ccccn2)c2ccncc12 (stereo unspecified)	i	nt	nt	nt	nt	nt
NC(Cc1ccc(F)cc1)c1csc(Nc2cnccn2)n1 (stereo unspecified)	i	nt	?	nt	?	?
COC(=O)C1=C(c2ccc(-c3ccccc3)c(F)c2)C[C@@H]2CC[C@H]1N2C(=O)NCc1cccc2ccccc12	i	nt	23.1µM	nt	i	23.1µM
CCOc1ccc(N2CC(c3nc4ccccc4n3CCC3CCCCC3)CC2=O)cc1 (stereo unspecified)	i	nt	7.3µM	nt	nt	5.2µM
C[C@@H]1CC[C@H]2[C@@H](C)C(=O)O[C@@H]3OC4(C)CC[C@@H]1[C@]32OO4	nt	i	nt	i	nt	nt
CN(C/C=C/Cl)C1Cc2ccccc2C1	i	nt	nt	nt	nt	nt
Cn1nnc2cc(NC(=O)Nc3cccc(Cl)c3)ccc21	i	i	i	?	i	i
O=[N+]([O-])c1cc(C(F)(F)F)cc([N+](=O)[O-])c1Cl	nt	i	nt	i	nt	nt
Cc1c(C)c2c(c(C)c1OC(=O)CCC(=O)OCCO)CC[C@@](C)(CCC[C@H](C)CCC[C@H](C)CCCC(C)C)O2	nt	nt	11µM	nt	nt	?
O=c1[nH]c(=O)n(C2CCCCCC2)c(O)c1C=NC1CCN(Cc2ccccc2)CC1	i	i	i	i	?	?
O=C1NC(=O)c2c1c1c3ccccc3[nH]c1c1[nH]c3ccccc3c21	nt	i	nt	i	nt	nt
NCCc1cc(O)c(O)cc1O	i	i	5.2µM	i	i	3.7µM
COc1ccc2c(c1)CCc1c(C(=O)Nc3c(C)nn(Cc4ccccc4C)c3C)noc1-2	i	nt	23.1µM	nt	nt	10.3µM
CCOc1ccc(CN(CCc2ccc3c(c2)OCO3)Cc2cccc(C)c2)cc1	i	nt	16µM	nt	nt	13µM
CC(=O)O[C@H]1C(=O)[C@@]2(C)C([C@H](OC(=O)c3ccccc3)[C@]3(O)C[C@H](OC(=O)[C@H](O)[C@@H](NC(=O)c4ccccc4)c4ccccc4)C(C)=C1C3(C)C)[C@]1(OC(C)=O)CO[C@@H]1C[C@@H]2OC(=O)[C@H](C)NC(=O)c1ccc(-c2c3ccc(=O)cc-3oc3cc(O)ccc23)c(C(=O)O)c1 (stereo partly specified)	nt	i[10 µM]	nt	i[10 µM]	nt	nt
Nc1c(C(=O)NCc2ccco2)c2nc3ccccc3nc2n1CCN1CCOCC1	i	i	?	i	i	?
CCOc1ccc2c3c1O[C@H]1[C@@H](O)C=C[C@H]4[C@@H](C2)N(C)CC[C@@]341	nt	i	i	i	nt	?
CCOC(=O)C1=C(NC(=S)NC(=O)c2ccccc2)c2ccccc2CC12CCCC2	i	3.2µM	16µM	4.5µM	?	18µM
CC1=C[C@H]2[C@]3(O)C(C=C(CO)C[C@]2(O)C1=O)[C@@H]1C(C)(C)[C@]1(O)[C@H](O)[C@H]3C (stereo partly specified)	nt	i	nt	i	nt	nt
Brc1ccccc1Cn1c(-c2cncs2)nc2ccccc21	i	6.3µM	?	i	i	16µM
Cc1ccc(NC(=O)c2cccn(Cc3ccccc3C)c2=O)c(C)c1	i	nt	i	nt	nt	i

Source: PubChem BioAssay
